Source: PubChem
Most compounds without a hit are left out; they make up all but 8.3% or so of the library.
Gal4-VP16 FLuc: VP16 counterscreen qHTS for inhibitors of ROR gamma transcriptional activity. Drosophila S2 Gal4-VP16 UAS-luciferase, luminescence, 20 h. Potency, µM (series often up to 53.6 µM), inactives show at the top dose activity, negative = inhibition, most hits filed as inhibitors. 310,000 compounds, 3.5% hits;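 further: Gal4-VP16 expression switched on by copper sulfate through the metallothionein promoter; potency means the concentration at half of the fitted maximal effect; on the % scale 0 is the no-effect control and ±100 the full control effect; nearly all actives have a fitted effect of over 50% in size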
RORgamma inh: qHTS for inhibitors of ROR gamma transcriptional activity; Drosophila S2 Gal4-RORgamma UAS-luciferase reporter, 20 h; Potency, µM (highest dose often 53.6 µM), for inactives: at the top dose activity change, negative = inhibition, actives largely listed as inhibitors; 310,000 compounds, 5.4% hits; AID 2551, 2010; further: potency means the concentration at half of the fitted maximal effect; on the % scale 0 is the no-effect control and ±100 the full control effect; nearly all actives have a fitted effect of over 60% in size
Target sequence (P51450 whole entry, looked up, the tested form may be a part): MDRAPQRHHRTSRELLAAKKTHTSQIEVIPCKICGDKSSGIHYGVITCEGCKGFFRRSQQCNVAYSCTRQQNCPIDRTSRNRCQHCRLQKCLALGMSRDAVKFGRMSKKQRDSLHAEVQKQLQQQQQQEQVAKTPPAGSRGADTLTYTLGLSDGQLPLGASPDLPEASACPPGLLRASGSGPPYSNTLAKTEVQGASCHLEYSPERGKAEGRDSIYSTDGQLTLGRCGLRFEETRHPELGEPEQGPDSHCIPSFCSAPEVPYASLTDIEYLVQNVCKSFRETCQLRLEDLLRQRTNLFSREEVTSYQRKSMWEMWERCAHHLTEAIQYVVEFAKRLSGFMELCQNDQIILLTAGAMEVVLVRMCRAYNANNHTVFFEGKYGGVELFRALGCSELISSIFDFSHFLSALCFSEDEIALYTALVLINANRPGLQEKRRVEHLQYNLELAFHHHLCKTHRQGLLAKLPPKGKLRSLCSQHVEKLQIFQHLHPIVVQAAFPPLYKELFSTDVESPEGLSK
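Stable Schneider cell line, Gal4 DNA-binding domain fused to ROR gamma, UAS-luciferase. Cmpd 1 hr RT → CuSO4 700 uM final → 20 hr RT → luciferase reagent 10 min → luminescence.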
SW480 rerep: A quantitative high throughput screen for small molecules that induce DNA re-replication in SW480 colon adenocarcinoma cells; SW480 DNA re-replication, Hoechst DNA content imaging, 48 h; Potency, µM (top dose mostly 46.1 µM), for inactives: at the highest dose re-replication activation, usual class: activators; 340,000 compounds, 1.8% hits; AID 624297, 2012; further: potency means the concentration at half of the fitted maximal effect; % of control where 0% means no effect; nearly all actives have a fitted effect of over 55% in size
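Image-based DNA-content assay: after two days of treatment, nuclei were labelled with the DNA dye Hoechst and imaged, and hits were compounds raising the count of nuclei showing high fluorescence intensity.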
Chronic BCR inh: qHTS Assay to Find Inhibitors of Chronic Active B-Cell Receptor Signaling; ABC-DLBCL IkBa-CBG/CBR reporter, luminescence ratio, 4 h; Potency, µM (highest dose often 46.1 µM), without a hit: at the top dose activity change, negative = inhibition, usual class: inhibitors; 340,000 compounds, 0.05% hits; AID 493014, 2011; active means well fitted inhibition curve with a large enough effect in the signal ratio, with a control signal flat, not every such curve was filed as active; inconclusive means small, poorly fitted or top-dose-only effect, or effect the other way, or a change in a side signal; the % refers to the signal ratio;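 further: potency means the concentration at half of the fitted maximal effect; plate controls were basal doxycycline-induced cells for no effect and cells given 10 µM MG132 for full effect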
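Compounds up to 46 uM were incubated four hours with TMD8 cells whose green CBG68 luciferase is fused to IkappaBalpha; red CBR luminescence normalised the signal, and concentration-effect curves were fitted to fusion, red and ratio data.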
Giardia killer: Small Molecules that selectively kill Giardia lamblia: qHTS. Giardia lamblia trophozoite viability. activity change, % at 7.66 µM, hits read low. 340,000 compounds, 0.15% hits; in the data active means activity change below about -80%; inconclusive means between about -30% and that limit;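 further: parasites exposed to compound for two days anaerobically before the ATP read; on the % scale 0 is the no-effect control and ±100 the full control effect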
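Luminescence from cellular ATP indicates surviving trophozoites (100 cells/well) following 48 hrs anaerobic compound treatment at 37 deg C; signal develops 15-30 min at room temperature.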
MCF10A rerep: A quantitative high throughput screen for small molecules that induce DNA re-replication in MCF 10a normal breast cells | AID 624296, 2012 | 350,000 compounds, 2.9% hits | MCF 10A DNA re-replication, Hoechst nuclear intensity, 48 h | Potency, µM (highest dose often 46.1 µM), inactives show top-dose activity, positive = re-replication, usual class: activators; further: potency means the concentration at half of the fitted maximal effect; % of control where 0% means no effect; nearly all actives have a fitted effect of over 50% in size
* marks the source's active call; other numbers are inactive results; ? = inconclusive; / = no result given; [ ] = remark or other dose. Unless noted, the call rests on the fitted dose curve; in most records, active means well fitted curve in the direction sought with a large enough effect; inconclusive means small, poorly fitted or top-dose-only effect, or another doubt; inactive means no such curve, though single readings can be large; an effect the other way counts as inactive or inconclusive.

SMILES	Gal4-VP16 FLuc	RORgamma inh	SW480 rerep	Chronic BCR inh	Giardia killer	MCF10A rerep
CCOc1ccc(NC(=O)CNC(=O)c2nn(-c3ccc(OC)c(OC)c3)c(=O)c3ccccc23)cc1	-6%	-1%	-35%	8%	18	-5%
CCOc1ccc(C2Nc3ccc4ccccc4c3-c3c2c(=O)oc2ccccc32)cc1 (centres undefined)	-4%	40%	?	0%	-4	5.2µM*
COc1cc(NC(=S)NC(=O)c2cccs2)ccc1NC(=O)C(C)C	?	13µM*	5%	?	10	9%
CCc1nnc(NC(=O)CN2CCN(Cc3cccc(Cl)c3)CC2)s1	?	2.5µM*	2%	6%	-6	2%
N#Cc1cnc(Sc2ccccc2)nc1	-3%	-39%	1%	4%	-5	4%
CCc1nc2ccc(C(=O)NCCc3ccccc3OC)cc2nc1CC	-6%	9%	4%	0%	-1	5%
O=C(O)CNc1nc(-c2ccccc2)c2cc([N+](=O)[O-])ccc2n1	-16%	0%	/	-1%	13	6%
Cc1ccc(Cl)cc1N1CCN(C(=O)c2ccc(CS(=O)Cc3ccc(Cl)cc3)o2)CC1 (centres undefined)	-4%	5%	0%	?	25	?
COCCCN1C(=O)c2[nH]nc(-c3ccccc3O)c2C1c1cccc(Cl)c1 (centres undefined)	?	?	16µM*	?	38	15µM*
OCCNNC(=S)NC1CC2C=CC1C2 (centres undefined)	13%	-34%	-3%	1%	-14	1%
Cc1ccc(/C=N/NC(=O)c2nnn(-c3nonc3N)c2C(C)C)s1	7.1µM*	2.2µM*	-7%	3%	39	0%
CCN1C(=NCCOC)N[C@@H](c2cccs2)C(C(=O)OC)=C1C	-4%	-9%	-1%	5%	5	-21%
CCOC(=O)C(=CNc1nc(-c2ccccc2)c(C(=O)Nc2ccc(-c3ccccc3)cc2)s1)C(=O)OCC	1%	7%	3.7µM*	-1%	-11	9.2µM*
CC(CNC(=O)c1ccc(C#N)cc1)NC(=O)c1ccc(C#N)cc1 (centres undefined)	-1%	11%	-6%	-8%	-8	-20%
COc1ccccc1NC(=S)NNC(=O)c1nn(C)cc1Cl	?	10µM*	-8%	?	-3	4%
O=C(CNC(=O)c1[nH]cnc1C(=O)N[C@@H](Cc1ccccc1)C(=O)OCc1ccccc1)OCc1ccccc1	?	?	-93%[9.22 µM]	?	-12	?
COc1cc(C(=O)N/N=C/C2CC=CCC2)cc(OC)c1OC (centres undefined)	?	-36%	?	?	12	3.7µM*
COC(=O)c1c(NC(=O)C2CC2)sc2c1CCCC2	-11%	?	-2%	?	36	10%
O=S(=O)(NCc1ccc(C(F)(F)F)cc1)c1ccc(-n2cnnn2)cc1	-9%	0%	-11%	8%	-11	-8%
Clc1ccc2ncnc(NCc3ccc4c(c3)OCO4)c2c1	7.9µM*	?	/	/	/	/
CC(CC(=O)Nc1nc2ccccc2[nH]1)c1ccccc1 (centres undefined)	4.5µM*	?	-1%	?	8	19%
COc1cc2c(cc1OC)CN(S(=O)(=O)c1ccc3c(c1)OCCO3)CC2	-7%	7%	-4%	-6%	21	1%
Oc1cc(NCc2cccnc2)ccc1-c1nc2ccccc2o1	?	?	?	12%	-2	21µM*
CCCS(=O)(=O)c1cnc(C2COc3ccccc3O2)nc1N (centres undefined)	1.3µM*	0.63µM*	?	?	-25	-4%
COc1ccc(C(=O)Nc2nc3ccccc3s2)cc1	?	5µM*	10%	?	?	12%
CCOC(=O)CCc1c(C)c2ccc(OCC)c(C)c2oc1=O	1%	7%	-2%	9%	-4	10%
